# Unmarked numbers belong to inactive results. Activity calls are given as the source filed them. Unless noted, no stated cut-off is given here; in the data, active means inhibition above about 33%; inactive means the rest.
# Legend:
# [1] = StAR promoter reporter inhibitors, counter-screen for LRH-1 inverse agonist project, cell-based, luminescence, high throughput (AID 651611; in the data active means inhibition above about 28%); details: StAR promoter luciferase reporter counterscreen, at 3.6 µM, hits give high values
# [2] = molecular target: Nuclear receptor subfamily 5 group A member 2 (Homo sapiens) (UniProt O00482); assay: NR5A2 activity suppression in reporter cells – cell-based, luminescence, confirmation (AID 651613; in the data active means inhibition above about 42%;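 further: HEK293T cells co-transfected with LRH-1 and StAR promoter luciferase reporter; 0% = vehicle wells and 100% = parental cells lacking receptor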); details: cell-based LRH-1 luciferase reporter, inverse agonism; at 3.6 µM; hits give high values
# [3] = molecular target: Steroidogenic factor 1 (Homo sapiens) (UniProt Q13285); assay: inverse agonism at SF1 nuclear receptor – cell-based, luminescence, high throughput, counter-screen for LRH-1 inverse agonist project (AID 651614; in the data active means inhibition above about 44%;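 further: cells cotransfected with StAR promoter reporter and SF1 expression vector; 0% = vehicle on cells with receptor and 100% = vehicle on cells lacking receptor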); details: cell-based SF1 luciferase reporter, at 3.6 µM, hits give high values
# [4] = compounds suppressing VP16-driven luciferase signal – cell-based, luminescence, high throughput, counter-screen for LRH-1 inverse agonist project (AID 651615); details: Gal4-VP16 luciferase reporter cells, at 3.6 µM, hits give high values
# Chain of Nuclear receptor subfamily 5 group A member 2 (Homo sapiens) (O00482 whole entry, looked up): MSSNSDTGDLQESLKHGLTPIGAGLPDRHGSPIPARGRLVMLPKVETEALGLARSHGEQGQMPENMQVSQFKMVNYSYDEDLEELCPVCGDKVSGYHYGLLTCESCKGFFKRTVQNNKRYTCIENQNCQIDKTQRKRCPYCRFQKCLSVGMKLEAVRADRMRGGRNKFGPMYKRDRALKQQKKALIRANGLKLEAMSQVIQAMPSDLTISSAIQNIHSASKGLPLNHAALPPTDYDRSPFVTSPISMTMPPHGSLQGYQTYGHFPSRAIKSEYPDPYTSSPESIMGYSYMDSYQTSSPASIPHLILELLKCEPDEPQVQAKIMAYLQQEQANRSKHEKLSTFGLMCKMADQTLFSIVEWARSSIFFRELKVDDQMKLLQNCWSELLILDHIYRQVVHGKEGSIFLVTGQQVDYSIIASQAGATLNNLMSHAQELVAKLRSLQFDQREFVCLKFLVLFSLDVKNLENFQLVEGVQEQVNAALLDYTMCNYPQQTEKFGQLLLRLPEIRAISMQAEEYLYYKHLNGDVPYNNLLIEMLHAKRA
# Chain of Steroidogenic factor 1 (Homo sapiens) (Q13285 whole entry, looked up, the tested form may be a part): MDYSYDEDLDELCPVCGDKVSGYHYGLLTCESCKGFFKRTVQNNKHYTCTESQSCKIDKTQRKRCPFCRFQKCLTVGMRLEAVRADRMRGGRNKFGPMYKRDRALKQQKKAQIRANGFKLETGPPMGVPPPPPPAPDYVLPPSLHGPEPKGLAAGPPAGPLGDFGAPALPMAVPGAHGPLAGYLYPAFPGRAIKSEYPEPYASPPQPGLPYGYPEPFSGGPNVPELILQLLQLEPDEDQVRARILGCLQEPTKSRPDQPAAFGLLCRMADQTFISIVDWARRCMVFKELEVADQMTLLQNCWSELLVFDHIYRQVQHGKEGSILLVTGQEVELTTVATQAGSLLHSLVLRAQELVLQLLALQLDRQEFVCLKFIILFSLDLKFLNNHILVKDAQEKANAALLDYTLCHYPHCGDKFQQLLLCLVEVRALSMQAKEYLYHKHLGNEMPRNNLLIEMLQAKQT
Compound,inhibition [1],inhibition [2],inhibition [3],inhibition [4]
CCOc1ccc(CCNC(=O)COC(=O)/C=C/c2ccc(OC(F)F)c(OC)c2)cc1OCC,12.5%,51.5% (active),47.1% (active),-3.71%
O=C(COc1ccc(S(=O)(=O)N2CCCC2)cc1Cl)NCc1ccc2c(c1)OCO2,26.1%,34%,32.6%,2.14%
Cc1nc2ccccc2n1/N=C/c1ccc([N+](=O)[O-])o1,16.3%,70.9% (active),68.1% (active),15%
CCN(CC)S(=O)(=O)c1ccc(N2CCOCC2)c(NC(=O)c2[nH]c(C)c(C(C)=O)c2C)c1,61.6% (active),51.5% (active),25.8%,-200%
CCC(=O)Nc1ccc(NC(=O)CSc2nc3cc4c(cc3cc2C)CCC4)cc1,9.63%,56.4% (active),50.7% (active),0.93%
O=C(NC1CCCCC1)c1ccc([N+](=O)[O-])o1,24.6%,54.9% (active),54.4% (active),-17.1%
COc1cc(-c2noc(C)c2-c2ccc(N(C)C)nc2)cc(OC)c1OC,58.7% (active),53% (active),63.2% (active),-0.05%
Nn1c(SCC(=O)Nc2c(F)cc(F)cc2Br)nnc1C1CCCCC1,6.71%,38.9%,27.5%,-6%
COc1ccc(C(=O)Nc2cnccn2)cc1[N+](=O)[O-],-2.94%,35.3%,26.4%,4.88%
O=C(Nc1cccc(NC(=O)c2ccc([N+](=O)[O-])o2)c1)c1ccco1,23.5%,69% (active),70.5% (active),-8.09%
COc1cc(F)c(C2=CC(=O)CC(C)(C)C2)cc1F,-6.98%,43.9% (active),34.5%,-13.9%
Oc1cccc(Nc2nc(N3CCOCC3)nc(N3CCOCC3)n2)c1,24.7%,45% (active),21.6%,21%
CC(=O)/C(=N/Nc1ccccc1[N+](=O)[O-])N1CCCc2ccccc21,17.5%,49.2% (active),52.1% (active),22.7%
CC1(C(=O)NCc2ccco2)Cc2c(-c3ccccc3)ccnc2O1 (configuration not stated),42% (active),36.3%,59% (active),26.6%
Cc1ccnc2nc(C(=O)OCC(=O)Nc3ccc([N+](=O)[O-])cc3Br)nn12,9.71%,38.9%,32.1%,-0.95%
COc1cc2c(cc1OC)C(C1C(=O)CC(C)CC1=O)N(C(=O)CCl)CC2 (configuration not stated),19.1%,54.1% (active),58.5% (active),-19.1%
COc1cccc(C(NC(C)=O)c2ccc3cccnc3c2O)c1 (configuration not stated),74.9% (active),89.8% (active),76.5% (active),76.3% (active)
C/C(=N\NC(N)=S)C1(C)CCCCC1,20.6%,57.1% (active),53.3% (active),29.4%
Cc1nn(Cc2ccc(Cl)cc2)c(C)c1NC(=O)c1noc2c1CCCCC2,21%,46.8% (active),54.7% (active),18.3%
COc1cccc2c1C(=O)c1c(O)c3c(c(O)c1C2=O)C[C@@](O)(C(C)=O)C[C@@H]3O[C@H]1C[C@H](N)[C@H](O)[C@H](C)O1,76.5% (active),104% (active),94.4% (active),94% (active)
CCOC(=O)N1CCN(C(=O)CCl)CC1,11%,56% (active),57.9% (active),-8.13%
COc1cccc(C(C)(O)c2nc(-c3ccoc3)cs2)c1 (configuration not stated),-0.36%,30.2%,21.5%,-0.14%
Nc1c2ccccc2nc2ccccc12,14.7%,106% (active),52.1% (active),90.4% (active)
CCC(=O)N1CCN(c2cc(NCC3CCCO3)c(F)cc2[N+](=O)[O-])CC1 (configuration not stated),9.58%,43.8% (active),50.7% (active),0.55%
Cc1cc(OCC(=O)Nc2nccs2)c2c(C)cc(=O)oc2c1,16.2%,66.6% (active),55.3% (active),-19.8%
OCCCNc1ncnc2oc(-c3ccccc3)c(-c3ccccc3)c12,9.63%,35.1%,27.6%,13.3%
CC1CCC2(CC1)NC(=O)N(CC(=O)Nc1ccc3c(c1)CCC3)C2=O (configuration not stated),39.1% (active),49.1% (active),48.9% (active),12.8%

Compound,inhibition [1],inhibition [2],inhibition [3],inhibition [4]
COc1ccc(NC(=O)CSc2ccc3c(c2)OCCO3)cc1,2.27%,63.5% (active),56.7% (active),-4.1%
COc1cc2c(cc1OC)CN(C(=O)c1ccc([N+](=O)[O-])o1)CC2,12.4%,65.1% (active),64.4% (active),7.13%
CC(C)CC1(C)NC(=O)N(CC(=O)Nc2ccc3c(c2)OCCO3)C1=O (configuration not stated),16.7%,54.2% (active),53% (active),7.91%
CCOc1ccc(NC(=O)CSc2nncc(=O)[nH]2)cc1,8.36%,63% (active),57.7% (active),-11.2%
COc1ccc(-n2c(N)c(C(=O)NCc3cccnc3)sc2=S)cc1,4.01%,48.7% (active),50.4% (active),-1.03%
Cc1ccc2nsnc2c1NC(=O)c1ccc([N+](=O)[O-])o1,14.4%,57.8% (active),55.7% (active),-22.5%
COc1ccc(S(=O)(=O)Nc2ccc3c(c2)n(C)c(=O)n3C)cc1F,19.6%,46.2% (active),52.1% (active),7.89%
C#CCN(C[C@@H]1[C@@H](OC(=O)NCc2ccc(OC)c(OC)c2)[C@@H](OC(=O)NCc2ccc(OC)c(OC)c2)CN(C(=O)OC(C)C)N1C(=O)OC(C)C)S(=O)(=O)c1ccc(C)cc1,1.68%,35.2%,30.1%,10.3%
CC1CCCC(C)N1C(=O)COC(=O)Cc1ccc(F)cc1 (configuration not stated),-0.44%,47.2% (active),44.5% (active),3.23%
Cc1cc(Br)ccc1NC(=O)CSc1nnc(CN2CCOCC2)n1C,15.4%,47.8% (active),42.5%,0.09%
COc1ccc(N2CCN(C(=O)CSc3nc4ccccc4c(=O)[nH]3)CC2)cc1,12.5%,46.8% (active),27.8%,-12.9%
O=C(CSC1=NC2(CCCCCC2)N=C1c1ccccc1)Nc1ccc2c(c1)OCCO2,8.01%,60.2% (active),62.2% (active),12.7%
COc1ccc(OCCNC(=O)C2(C)CCN2Cc2ccc(SC)cc2)cc1 (configuration not stated),1.32%,46% (active),45.9% (active),2.76%
C=CCOc1ccccc1CN(C(=O)CCl)c1ccc2c(c1)OCO2,7.87%,68.8% (active),53.5% (active),-54.5%
CCOC(=O)N1CCN(C(=O)CSc2nc3c([nH]c4ccccc43)c(=O)n2CC)CC1,36.3% (active),63.7% (active),55.8% (active),-25.2%
O=C(Nc1ccccn1)c1ccc([N+](=O)[O-])o1,14.3%,58.2% (active),59.1% (active),-16.1%
Cc1cc(C)nc(-n2nc(C)cc2Nc2ccccc2)n1,4.56%,35.7%,19.6%,24%
Cc1ccc(S(=O)(=O)Nc2ccc3c(c2)n(C)c(=O)n3C)cc1,40.1% (active),48.8% (active),38.3%,-96.8%
COc1ccc(-c2cc(-c3ccc(O)cc3)nc(N)c2C#N)cc1,27.8% (active),58.3% (active),49% (active),-19.5%
Cc1onc(-c2c(F)cccc2Cl)c1C(=O)c1ccc(F)cc1,2%,46.1% (active),46.2% (active),-8.21%
Cc1ccc(C)c(-c2cc(C(=O)N/N=C/c3cccnc3)c3ccccc3n2)c1,9.19%,51.1% (active),44.9% (active),5.29%
O=C(Nc1ccccc1C(=O)Nc1nccs1)c1ccccc1,15.4%,52.8% (active),47.8% (active),2.34%
CCCCNC(=O)CSc1nc2ccc(NC(=O)CSc3nnc(COc4ccccc4C)n3C)cc2s1,2.43%,61.2% (active),61.3% (active),-5.17%
O=C(Cc1c(Cl)cccc1Cl)Nc1ccncc1,16.9%,53.1% (active),45.4% (active),-10%
Cc1onc(-c2c(F)cccc2Cl)c1C(=O)O/N=C(\N)c1ccc([N+](=O)[O-])o1,11.6%,70.9% (active),60.4% (active),-7.18%
C=CCNC(=S)N/N=C(\C)c1ccccn1,89.3% (active),95.5% (active),88.6% (active),54.8% (active)
